Compound activity as filed in PubChem BioAssay.
The sample as a whole holds a higher share of hits than the screen did.
Pf Dd2 growth: blocks in vitro growth of P. falciparum Dd2; P. falciparum Dd2 growth, SYBR Green, 72 h; Potency, µM (titrated, usually from 28.9 µM), without a hit: at the highest dose activity, negative = inhibition, usual class: inhibitors; 120,000 tested, 4.3% active; active = well fitted inhibition curve with a large enough effect;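 also: plate controls were DMSO vehicle for no effect and reference drug for full effect; nearly all actives have a fitted effect of over 65% in size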
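Readout: SYBR Green fluorescence, 485 nm excitation, 535 nm emission, after ~16 h lysis at 37C. Before that, Dd2-infected red cells (2.5% hematocrit) grew 72 h with compound, 29 uM top final concentration.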
Active calls of the source: *; i = inactive; [ ] = another dose, or the depositor's remark. Potency is read from the fitted curve at half-maximal effect.

SMILES	Pf Dd2 growth
Cc1cc(Nc2cccc(Cl)c2)nc2ccc(NC(=O)c3ccc(F)cc3Cl)cc12	-7.8%
CCC(=O)N1CCCc2cc(S(=O)(=O)N3CCC(C(=O)Nc4cccc(Cl)c4)CC3)ccc21	i
OCCC1CN(c2cc(C(F)(F)F)ccn2)CCN1CC1CCCCC1 (stereo not drawn)	12.6µM*
O=C(c1ccco1)N1CC(Oc2ccccc2-c2nc(-c3ccccc3)no2)C1	3.98µM*
CC(=O)N1Cc2ccccc2CC2(CCN(Cc3ccncc3)C2)C1 (stereo not drawn)	-7.8%
Cc1ccc(-n2nc(C)c3c(C)c(CCC(=O)NCc4ccccc4Cl)c(C)nc32)cc1	5.62µM*
CCc1nnc(CN(C)c2cc(C3CC(O)C3)nc(N)n2)o1 (stereo not drawn)	-2.3%
Cc1nc2c(c(-c3ccc(O)cc3)n1)CN(Cc1ccccc1)CCC2	4.47µM*
FC(F)(F)c1ccc(CN2CC[C@H](c3nc4ccccc4[nH]3)C2)cc1	i
CC(C)c1nnc(C2CN(C(=O)CCc3c[nH]c4ccccc34)CC23CCOCC3)o1 (stereo not drawn)	-17.2%
CN1C[C@@H](NC(=O)c2ccccn2)C[C@H]1c1nc(-c2ccc(Cl)cc2)no1	i
O=C1CC(c2ccc(Br)cc2)c2c(c3ccccc3oc2=O)O1 (stereo not drawn)	-8.9%
Cc1cc(Cl)ccc1-c1ccccc1C=O	-25.7%[44.1 µM]
CCCC(=O)N1Cc2ccccc2CC2(CCCN(CCC)C2)C1 (stereo not drawn)	8.91µM*
Cc1cc(O)c(C(c2cccc(F)c2)N2CCN(c3ccccc3)CC2)c(=O)n1Cc1ccco1 (stereo not drawn)	59.0%
COc1cc(Cl)c(C)cc1NC(=O)c1sc2nc(C)cc(C)c2c1N	4.4%
O=C(c1ccccn1)N1CCC(CCOc2ccccc2F)C1 (stereo not drawn)	i
CC(C)c1ccc(S(=O)(=O)c2nnn3c2nc(N2CCN(C)CC2)c2sccc23)cc1	i
CCOC(=O)c1ccc(NC(=O)c2oc(=O)c3ccccc3c2-c2ccccc2)cc1	24.0%
CCCCCn1c(CCCNC(=O)c2ccc(Cl)cc2)nc2ccccc21	-27.6%
CCNC(=O)N1CCC2(CCCCO2)CC1	19.8%
COc1cccc(-c2cn3c(n2)N(C(=O)C2CCCC2)CCC3)c1	8.91µM*
COc1ccc(Nc2cnc3ccc(-c4ccc(OC)c(OC)c4)nn23)cc1OC	i
O=C1C(O)C2(CCCCC2)N1C1CCNCC1 (stereo not drawn)	10.3%
O=C(NCCN1CCOCC1)C1CCCN(C2CCN(Cc3ccncc3)CC2)C1 (stereo not drawn)	-15.2%
SMILES	Pf Dd2 growth
CCOC(=O)c1cc(-c2ccccc2)n(CC(=O)Nc2ccc(CC)cc2)c1C	i
CCOc1ccccc1C(=O)N1CCC2(CC1)NC(=O)N(Cc1ccccc1)C2=O	-11.1%
Cc1ccc(C)c(S(=O)(=O)c2nnn3c2nc(N2CCCCC2)c2ccccc23)c1	12.6µM*
CC(C)c1ccc(CC(=O)N2CCCc3ncc(C(=O)NCc4ccccc4)cc32)cc1	i
Cc1cc(C)c2c(CC(=O)N(Cc3ccc(Cl)cc3)Cc3ccco3)coc2c1	-18.6%
c1ccc(N2CCN(Cc3cccn3-c3nnc(N4CCN(C5CCCCC5)CC4)s3)CC2)cc1	-0.7%
CN1C(=O)C2(c3ccccc31)N(c1cccc(F)c1)C(=O)CS2(=O)=O (stereo not drawn)	39.3%[5.79 µM]
COc1ccc(CN2CCC3(CC2)NCc2ccccc2NC3=O)cc1	-19.7%
O=C(Nc1nnc2n1CCS2)c1ccccc1	-1.4%
O=C1NC2(CCN(Cc3ccccc3)C2)COc2ccccc21 (stereo not drawn)	10µM*
CCCCC(=O)OC1=C(C(C)=O)N(Cc2ccccc2)S(=O)(=O)c2ccccc21	9.1%
CCOC(=O)c1cc(-c2ccccc2)n(CCC(=O)NCCc2ccc(OC)c(OC)c2)c1C	-8.1%
O=C(CCC1N=C2c3ccccc3N=C(SCc3ccc(F)cc3)N2C1=O)N1CCN(c2ccccc2)CC1 (stereo not drawn)	12.6µM*
Cc1ccccc1Nc1c(-c2c(F)cccc2Cl)nc2ccc(Br)cn12	10µM*
CCN1c2cc(C(=O)NCc3cccs3)ccc2C(=O)N2CCCCC21 (stereo not drawn)	-12.7%
O=C(Nc1nc2n(n1)C(c1ccc(F)cc1)C=C(c1ccc(Cl)cc1)N2)c1ccc([N+](=O)[O-])cc1 (stereo not drawn)	3.98µM*
CC1=Nc2cc(C(=O)NC3CCC(C)CC3)ccc2Sc2c(C)ccc(C)c21 (stereo not drawn)	11.2µM*
Cc1ccc(Cl)cc1N(C)C(=O)c1cn(C2CCCCC2)c(=O)c2c1c1ccccc1n2C	-5.4%
CCn1nccc1C(=O)N1CCCCCCNC(=O)[C@@H]2CCCC[C@@H]21	11.6%
O=C(NCCCc1ccccc1)c1n[nH]c2c1CN(C(=O)c1ccc(F)cc1)CC2	i
Cc1nc([C@@H]2CN(C(=O)c3cccc(C#N)c3)C[C@H]2C(N)=O)n[nH]1	16.1%
Cc1cc(S(=O)(=O)NCC(c2ccc(N(C)C)cc2)N2CCOCC2)ccc1F (stereo not drawn)	-27.3%
N#Cc1cccc(C(=O)N2CCC3(CC2)NC(=O)N(Cc2ccc(F)cc2)C3=O)c1	-1.3%
O=C1CN(Cc2cccc(-c3ccsc3)c2)CCN1c1cc(Cl)ncn1	-17.8%
CCOc1ccc2nc(NC(=O)c3cc(=O)c4ccc(C)cc4o3)sc2c1	-0.8%
SMILES	Pf Dd2 growth
CN1C(=O)CCC2(CNC(=O)c3cnccn3)CCCC=C12 (stereo not drawn)	12.2%
CCN(CC)c1cc(C)c2cc(NC(=O)c3ccc(OC)c(OC)c3)ccc2n1	-2.2%
CCOc1ccccc1NC(=O)Cc1coc2c(C)c(C)ccc12	4.2%
O=C1NC(=NC2CCCCC2)C2(CCCN(Cc3ccccc3)C2)N1c1cc(F)cc(F)c1 (stereo not drawn)	7.08µM*
COc1ccc(C(=O)NCCn2cc(SCC(=O)Nc3ccc4c(c3)OCCO4)c3ccccc32)cc1OC	i
O=C(c1cncs1)N1CCc2c(cc(-c3cccc(F)c3)c(=O)n2CCN2CCCCC2)C1	-25.1%
Cc1noc(C)c1S(=O)(=O)N1CCn2ncc(C(=O)Nc3ccc(Cl)cc3Cl)c2C1	-26.4%
CC(C)S(=O)(=O)N1CCC(OC2CCN(Cc3cccnc3)CC2)CC1	19.5%
O=C(Cn1ncc2c3ccccc3n(Cc3ccccc3)c2c1=O)N1CCCCCC1	2.8%
O=c1ccc(-c2cc(-c3cccc4cn[nH]c34)cn3cncc23)c[nH]1	i
CC(C)(C)OC(=O)N1CCC(c2c(C(=O)NC3CCN(Cc4ccccc4)CC3)cnn2-c2ccc(F)cc2F)CC1	11.2µM*
COc1cc(C2CC(=O)N(c3ccccc3)C3=C2C(=O)OC3)cc(OC)c1OC (stereo not drawn)	-15.5%
Cc1ccc2c(c1)C(Cc1nc3ccccc3c(=O)n1-c1ccc(Br)cc1)C(=O)N2 (stereo not drawn)	-16.5%
Cc1cc(Cl)ccc1NC(=O)N1C[C@@H](F)C[C@H]1C(=O)N1CCc2ccccc2C1	-16.4%
Cc1cc2c(cc1S(=O)(=O)N1CCC(C(N)=O)CC1)OCC(=O)N2	18.7%
CCN1CCN(C(=O)CC2CCCN(c3cnn(CC)c(=O)c3)C2)CC1 (stereo not drawn)	17.6%
